The values that follow come from PubChem BioAssay (Tox21).

A short description of experiment [1]: Nuclear factor erythroid 2-related factor 2/antioxidant responsive element (Nrf2/ARE) small molecule agonists: qHTS cell viability counter screen in human keratinocytes (AID 1919968; active = well fitted curve in the direction sought with a large enough effect in the repeat runs; an effect the other way counts as inactive or inconclusive; note: nearly all actives have a fitted effect of over 55% in size; note: potency is the fitted concentration of half-maximal effect). An outline of the steps:
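Cytotoxicity was multiplexed with the Nrf2/ARE luciferase assay in the same wells. Stably transfected HaCaT keratinocytes were treated with test compounds for 23 h at 37 C. Cell viability was then measured by CellTiter-Fluor fluorescence.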
Background: In qHTS, concentration-response curves come from the screen itself.

The nature of experiment [2]: Nuclear factor erythroid 2-related factor 2/antioxidant responsive element (Nrf2/ARE) small molecule agonists: luciferase reporter gene qHTS assay in human keratinocytes (AID 1919969). Note: nearly all actives have a fitted effect of over 35% in size. Note: potency is the fitted concentration of half-maximal effect. On the technique in general: Reporter assays use an easily measured gene product as a stand-in for the process of interest.
Experiment [3] addresses Gonadotropin-releasing hormone receptor (Homo sapiens) (UniProt P30968). The experiment can be described thus: Human gonadotropin-releasing hormone receptor (GnRHR) small molecule agonists, calcium flux assay in GnRHR-HEK293 cells (AID 1920063). Note: nearly all actives have a fitted effect of over 35% in size. An outline of the steps: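 Agonist activity was measured as intracellular calcium flux in HEK293 cells engineered to stably express human GnRHR. After dye loading for 1 hour at 37 C, compounds in DMSO were added and fluorescence was followed for 3 minutes.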
(Calcium flux is commonly read through the fluorescence of an indicator in the cells.)

For experiment [4], the target named is KiSS-1 receptor (Homo sapiens) (UniProt Q969F8). Nature of the experiment: Human kisspeptin (KISS1R) small molecule agonists, calcium flux assay in KISS1R-HEK293 cells (AID 1920064; active = well fitted curve in the direction sought with a large enough effect in the repeat runs; an effect the other way counts as inactive or inconclusive). An outline of the steps:
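Agonist activity is monitored as intracellular calcium rise in engineered HEK293 cells carrying human KISS1R. Cells are dye-loaded for 1 h at 37 C before compound addition, and fluorescence is recorded for 3 min.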

Experiment [5] is described as follows: p53 small molecule agonists, cell-based qHTS assay with human liver microsomes (AID 1963577). An outline of the steps: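 Fluorescence of the beta-lactamase reporter in p53RE-bla cells, detected with LiveBLAzer substrate (2 h, room temperature, dark), served as the read-out after 16 h compound exposure at 37 C with human liver microsomes and NADPH, each 0.5 mg/mL final.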

Experiment [6] in a line: p53 small molecule agonists, cell-based qHTS assay with rat liver microsomes (AID 1963578). An outline of the steps:
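Cells carrying a p53 response element–beta-lactamase reporter were plated and rested 5 h, then dosed with compound in DMSO plus rat liver microsomes and NADPH, each at 0.5 mg/mL final. After 16 h at 37 C, LiveBLAzer substrate was added for 2 h.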

Experiment [7] in a line: p53 small molecule agonists, cell-based qHTS assay with human liver microsomes: qHTS cell viability counter screen (AID 1963579). Note: nearly all actives have a fitted effect of over 45% in size. An outline of the steps:
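Cytotoxicity counter screen: p53RE-bla, 4,000 cells/well; 5 h settle, 37 C/5% CO2; cpd + HLM 0.5 mg/mL + NADPH 0.5 mg/mL (final); 16 h, 37 C; CellTiter-Glo, 30 min RT, luminescence.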

Experiment [8] is described as follows: p53 small molecule agonists, cell-based qHTS assay with rat liver microsomes: qHTS cell viability counter screen (AID 1963580). Note: nearly all actives have a fitted effect of over 45% in size. An outline of the steps: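 Counter screen for cytotoxicity under metabolic activation: rat liver microsomes and NADPH, 0.5 mg/mL final each, added with compounds to p53RE-bla HCT-116 cells; 16 h at 37 C, then ATP luminescence read.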

Experiment [9] is described as follows: p53 small molecule agonists, cell-based qHTS assay: qHTS cell viability counter screen (AID 1963581). Note: nearly all actives have a fitted effect of over 45% in size. An outline of the steps:
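Viability was counter-screened in parallel with the p53 agonist reporter by measuring intracellular ATP luminescence in the same HCT-116 p53RE-bla wells after 16 h compound treatment at 37 C.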

A short description of experiment [10]: p53 small molecule agonists, cell-based qHTS assay (AID 1963582; active = well fitted activation curve with a large enough effect in the signal ratio in the repeat runs, not every such curve was filed as active; the % refers to the signal ratio; note: potency is the fitted concentration of half-maximal effect). An outline of the steps: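 Cells carrying a p53-responsive bla reporter are treated with test compounds for 16 h at 37 C; beta-lactamase activity is then detected with LiveBLAzer B/G FRET substrate after 2 h at room temperature.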
Experiment [11] has as its target 5-hydroxytryptamine receptor 2A (Homo sapiens) (UniProt P28223). Nature of the experiment: 5-hydroxytryptamine receptor 2A (HTR2A) small molecule antagonists, cell-based qHTS assay (AID 1963586). Note: nearly all actives have a fitted effect of over 45% in size. An outline of the steps: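 CHO cells stably expressing human HTR2A were plated for 18 h at 37 C, then loaded with calcium dye for 1 h. Compounds were preincubated 5 min at room temperature before DOI (4 nM solution) was added. Kinetic fluorescence was read for 3 min.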

Experiment [12] shares this target. The experiment can be described thus: 5-hydroxytryptamine receptor 2A (HTR2A) small molecule agonists, cell-based qHTS assay (AID 1963587). Note: nearly all actives have a fitted effect of over 30% in size. Note: potency is the fitted concentration of half-maximal effect. An outline of the steps:
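HTR2A-CHO cells, plated 18 h at 37 C/5% CO2, dye-loaded 1 h at 37 C; compounds in DMSO added by pin tool (agonist mode). Intracellular calcium flux read as kinetic fluorescence on FDSS over 2 min at 1 s intervals.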

In experiment [13] the target is Muscarinic acetylcholine receptor M1 (Homo sapiens) (UniProt P11229). Nature of the experiment: Cholinergic receptor muscarinic 1 (CHRM1) small molecule antagonists, cell-based qHTS assay (AID 1963588). Note: nearly all actives have a fitted effect of over 40% in size. An outline of the steps: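 Compounds were tested at 15 concentrations in three independent runs. Dye-loaded CHRM1-CHO cells were exposed 5 min at room temperature before stimulation by acetylcholine added at 50nM. Intracellular calcium was read kinetically on FDSS for 3 min.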

Experiment [14] has the same target. Nature of the experiment: Cholinergic receptor muscarinic 1 (CHRM1) small molecule agonists, cell-based qHTS assay (AID 1963589). Note: nearly all actives have a fitted effect of over 35% in size. An outline of the steps:
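Cells were plated and incubated 18 h at 37 C/5% CO2, loaded with calcium dye for 1 h at 37 C, then treated with compounds in DMSO. Fluorescence was recorded kinetically at 1 sec intervals.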

Experiment [15] can be described thus: cAMP Responsive Elements (CRE) small molecule agonists, cell-based qHTS assay (AID 1963590). An outline of the steps:
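Cells carrying a CRE-driven beta-lactamase reporter (HEK 293T) are seeded, incubated overnight (18 h), and treated with test compounds for 3 h at 37 C; reporter activity is then detected with a FRET substrate after 2 h at room temperature.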

A short description of experiment [16]: cAMP Responsive Elements (CRE) small molecule antagonists, cell-based qHTS assay (AID 1963591; active = well fitted inhibition curve with a large enough effect in the signal ratio in the repeat runs, not every such curve was filed as active; the % refers to the signal ratio). An outline of the steps:
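Cells (CRE-bla HEK 293T, DMEM with 10% dialyzed FBS and 25 mM HEPES) are seeded and incubated 18 h. Compounds are added with NKH477 agonist at 0.25 uM final for 3 h, then FRET substrate for 2 h.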

For experiment [17], the target named is Beta-2 adrenergic receptor (Homo sapiens) (UniProt P07550). The experiment can be described thus: Adrenergic beta2 receptor (ADRB2) small molecule antagonists, cell-based qHTS assay (AID 1963592). Note: series mostly up to about 92 µM; nearly all actives have a fitted effect of over 50% in size. An outline of the steps:
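Assay format: CHO-ADRB2 cells, 18-20hr seeding at 37C/5% CO2, then compound plus 1nM isoproterenol agonist mix for 0.5hr RT. Homogeneous time-resolved fluorescence cAMP detection after 1hr, expressed as 665/615 nm ratio.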

For experiment [18], the target named is D(2) dopamine receptor (Homo sapiens) (UniProt P14416). Nature of the experiment: Dopamine D2 receptor (DRD2) small molecule agonists, cell-based qHTS assay (AID 1963594). Note: nearly all actives have a fitted effect of over 35% in size. An outline of the steps:
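HEK293 cells stably expressing DRD2 were cultured 24 h at 37 C, then given Ro20-1724 (0.1 mM final) and compounds for 10 min at room temperature. NKH477 (200nM) was then added for 30 min. cAMP was read by HTRF.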

Experiment [19] has the same target. Nature of the experiment: Dopamine D2 receptor (DRD2) small molecule antagonists, cell-based qHTS assay (AID 1963595; active = well fitted inhibition curve with a large enough effect in the signal ratio in the repeat runs, with a control signal flat; the % refers to the signal ratio). An outline of the steps: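 Cells were plated and grown for 24 h at 37 °C. Ro20-1724 (0.1 mM final) went in first, then compound for 10 min. NKH477 (200 nM) with quinpirole (12 nM) followed for 30 min at RT, then HTRF detection reagents for 1 h.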

The target in experiment [20] is Beta-2 adrenergic receptor (Homo sapiens) (UniProt P07550). Nature of the experiment: Adrenergic beta2 receptor (ADRB2) small molecule agonists, cell-based qHTS assay (AID 1963593).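 Note: CHO cells stably overexpressing human ADRB2.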 An outline of the steps: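 CHO cells stably over-expressing ADRB2 were plated overnight at 37C, then dosed with compounds plus a stimulation mix containing 100uM IBMX and 25uM Ro-20-1724 for 0.5hr at room temperature. cAMP was measured by HTRF competition, 1hr.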

Values without a mark were called inactive. Inconclusive results are not listed. Active and inactive are the calls of the source. Unless noted, calls come from the whole dose curve.

Beta-2 adrenergic receptor (Homo sapiens), sequence (P07550 whole entry, looked up): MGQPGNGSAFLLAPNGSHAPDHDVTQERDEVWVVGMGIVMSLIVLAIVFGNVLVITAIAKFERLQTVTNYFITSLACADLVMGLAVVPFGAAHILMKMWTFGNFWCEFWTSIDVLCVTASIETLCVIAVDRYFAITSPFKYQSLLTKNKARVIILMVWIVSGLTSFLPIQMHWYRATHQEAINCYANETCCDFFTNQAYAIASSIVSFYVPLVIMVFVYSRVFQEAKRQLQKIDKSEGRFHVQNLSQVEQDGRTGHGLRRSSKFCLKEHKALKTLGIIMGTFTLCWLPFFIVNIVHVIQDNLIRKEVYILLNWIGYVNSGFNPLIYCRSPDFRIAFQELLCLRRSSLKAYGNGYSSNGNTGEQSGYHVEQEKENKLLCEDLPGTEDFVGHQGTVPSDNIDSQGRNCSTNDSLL
5-hydroxytryptamine receptor 2A (Homo sapiens), sequence (P28223 whole entry, looked up): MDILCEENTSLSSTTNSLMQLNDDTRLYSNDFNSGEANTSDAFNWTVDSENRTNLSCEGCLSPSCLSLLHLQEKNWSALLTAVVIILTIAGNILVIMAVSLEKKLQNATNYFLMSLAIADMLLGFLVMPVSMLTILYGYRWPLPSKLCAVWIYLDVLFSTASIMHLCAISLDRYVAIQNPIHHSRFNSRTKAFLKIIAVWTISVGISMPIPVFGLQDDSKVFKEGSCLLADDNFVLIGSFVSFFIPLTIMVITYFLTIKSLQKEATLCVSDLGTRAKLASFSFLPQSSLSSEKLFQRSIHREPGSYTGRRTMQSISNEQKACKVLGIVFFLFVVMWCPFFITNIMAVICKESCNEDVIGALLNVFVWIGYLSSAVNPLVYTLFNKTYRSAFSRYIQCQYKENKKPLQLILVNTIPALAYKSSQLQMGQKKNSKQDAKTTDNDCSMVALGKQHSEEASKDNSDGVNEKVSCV
KiSS-1 receptor (Homo sapiens), sequence (Q969F8 whole entry, looked up): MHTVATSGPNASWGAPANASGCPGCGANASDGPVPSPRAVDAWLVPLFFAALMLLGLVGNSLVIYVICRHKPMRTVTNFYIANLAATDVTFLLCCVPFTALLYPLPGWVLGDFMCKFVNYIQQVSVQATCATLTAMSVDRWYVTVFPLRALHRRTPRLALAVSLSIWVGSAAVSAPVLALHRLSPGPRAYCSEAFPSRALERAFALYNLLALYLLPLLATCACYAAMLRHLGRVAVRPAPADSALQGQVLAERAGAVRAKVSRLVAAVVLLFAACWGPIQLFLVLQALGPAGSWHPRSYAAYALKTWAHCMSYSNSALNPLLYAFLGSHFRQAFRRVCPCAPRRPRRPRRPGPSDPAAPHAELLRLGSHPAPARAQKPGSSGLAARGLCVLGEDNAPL
Muscarinic acetylcholine receptor M1 (Homo sapiens), sequence (P11229 whole entry, looked up): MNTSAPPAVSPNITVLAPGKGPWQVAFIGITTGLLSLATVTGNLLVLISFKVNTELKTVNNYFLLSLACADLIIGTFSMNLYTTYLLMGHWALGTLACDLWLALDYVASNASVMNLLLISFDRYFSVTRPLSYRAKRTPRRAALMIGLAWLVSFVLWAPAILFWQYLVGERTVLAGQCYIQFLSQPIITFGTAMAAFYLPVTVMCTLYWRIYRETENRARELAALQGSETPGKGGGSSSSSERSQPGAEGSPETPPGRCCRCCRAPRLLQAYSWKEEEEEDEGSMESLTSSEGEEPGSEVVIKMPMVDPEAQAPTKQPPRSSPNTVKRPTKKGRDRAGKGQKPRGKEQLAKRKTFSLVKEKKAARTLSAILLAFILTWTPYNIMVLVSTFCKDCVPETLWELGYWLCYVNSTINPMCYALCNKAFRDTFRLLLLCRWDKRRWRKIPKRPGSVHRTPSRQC
D(2) dopamine receptor (Homo sapiens), sequence (P14416 whole entry, looked up): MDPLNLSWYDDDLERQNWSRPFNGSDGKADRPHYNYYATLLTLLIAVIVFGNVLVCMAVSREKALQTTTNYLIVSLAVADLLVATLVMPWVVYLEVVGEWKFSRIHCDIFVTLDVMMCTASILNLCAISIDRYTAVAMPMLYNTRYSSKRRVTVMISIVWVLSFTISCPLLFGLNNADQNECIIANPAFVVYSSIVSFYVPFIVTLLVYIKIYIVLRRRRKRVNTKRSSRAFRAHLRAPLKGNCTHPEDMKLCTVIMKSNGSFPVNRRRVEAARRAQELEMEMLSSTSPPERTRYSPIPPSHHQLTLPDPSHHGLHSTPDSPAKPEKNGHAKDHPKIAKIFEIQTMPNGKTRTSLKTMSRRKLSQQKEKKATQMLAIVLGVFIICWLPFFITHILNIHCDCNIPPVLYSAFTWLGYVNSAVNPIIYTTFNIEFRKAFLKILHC
Gonadotropin-releasing hormone receptor (Homo sapiens), sequence (P30968 whole entry, looked up): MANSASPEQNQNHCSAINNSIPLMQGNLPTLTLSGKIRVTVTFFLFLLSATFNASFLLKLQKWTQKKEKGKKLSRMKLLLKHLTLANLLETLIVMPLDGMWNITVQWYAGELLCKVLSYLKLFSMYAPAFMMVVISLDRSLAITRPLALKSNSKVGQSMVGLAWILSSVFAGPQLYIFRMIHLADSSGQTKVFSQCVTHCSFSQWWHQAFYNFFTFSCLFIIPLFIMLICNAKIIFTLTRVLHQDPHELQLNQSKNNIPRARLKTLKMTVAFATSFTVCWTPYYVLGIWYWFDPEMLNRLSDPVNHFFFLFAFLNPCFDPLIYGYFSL

As to `CN(C)CCn1nnnc1SCC1=C(C(=O)O)N2C(=O)[C@@H](NC(=O)Cc3csc(N)n3)[C@H]2SC1`, the Potency result in [1], in [2], in [3], in [5], in [6] and in [7] was “inactive” in each case. Moreover, the Potency result in [8], in experiment [9], in experiment [10], in [11], in [12] and in experiment [13] was “inactive” each time. Further, the Potency result in experiment [14], in experiment [15], in experiment [16], in experiment [17], in experiment [18] and in experiment [19] was “inactive” throughout. The outcome in experiment [4] was inactive.

Regarding `COC(=O)C(c1ccccc1Cl)N1CCc2sccc2C1` (stereo not given), the Potency result in experiment [1], in experiment [2], in experiment [3], in experiment [5], in experiment [6] and in experiment [7] was “inactive” each time. Further, the Potency result in [8], in experiment [9], in experiment [10], in experiment [17], in [20] and in experiment [18] was “inactive” in each case. In addition, in [19], the Potency result is “inactive”. Moreover, the result in experiment [4] was inactive.

Take `CCCCCCCCOCCCN`: the Potency in experiment [1] was 68.6 µM (active); in experiment [12] it was 24.5 µM (active). Also, the Potency entry in experiment [2], in [3], in experiment [5], in experiment [6], in experiment [7] and in experiment [8] was “inactive” each time. In addition, the Potency entry in experiment [9], in [10], in experiment [13], in experiment [14], in [16] and in [17] was “inactive” each time. In addition, the Potency result in experiment [18] is “inactive”. Besides, the outcome in experiment [4] was inactive.

With `CN1C(=O)CC(c2ccccc2)C1=O` (stereo not given), the Potency entry in [1], in experiment [2], in [3], in experiment [5], in experiment [6] and in experiment [7] was “inactive” each time. The Potency entry in [8], in [9], in experiment [10], in experiment [11], in experiment [12] and in experiment [13] was “inactive” throughout. In addition, the Potency result in experiment [14], in experiment [15], in experiment [16], in experiment [17], in [18] and in [19] was “inactive” in each case. The outcome in [4] was inactive.

On to `CCCCCCOC(=O)CCCCC`, for which the Potency result in [1], in experiment [2], in [3], in [5], in [6] and in experiment [7] was “inactive” throughout. The Potency entry in experiment [8], in [9], in experiment [10], in [11], in experiment [12] and in [13] was “inactive” each time. For the same compound, the Potency result in experiment [14], in experiment [15], in experiment [17] and in experiment [19] was “inactive” in each case. Further, in experiment [4], the result was inactive.

With `N=C1N=C(N)c2ccccc21`, the Potency in experiment [1] was 61.1 µM (active); in experiment [2], 27.3 µM (active); in experiment [10], 36.3 µM (active). In addition, the Potency result in [3], in experiment [5], in experiment [6], in experiment [7], in experiment [8] and in experiment [9] was “inactive” in each case. In addition, the Potency result in experiment [11], in experiment [12], in [13], in experiment [14], in experiment [16] and in [17] was “inactive” in each case. For the same compound, the Potency entry in [20], in experiment [18] and in experiment [19] was “inactive” throughout. Moreover, the result in [4] was inactive.

`O=C(c1ccc(F)cc1)C1CCN(CCn2c(=O)[nH]c3ccccc3c2=O)CC1`: the Potency result in experiment [1], in experiment [2], in experiment [3], in [5], in experiment [6] and in experiment [7] was “inactive” in each case. Further, the Potency entry in experiment [8], in experiment [9], in experiment [10], in experiment [12], in [13] and in [14] was “inactive” each time. The Potency entry in experiment [17], in experiment [18] and in experiment [19] was “inactive” in each case. In experiment [4], the outcome was inactive.
